Assay [1] in a line: ACEA_ER_80hr: ACEA Biosciences xCELLigence Real-Time Cell Analysis on Estrogen Receptor Agonism for Proliferation (AID 2282667; active means hit-call score of the fitted dose curve at least 0.9, where 1 is the maximum). Particulars: T47D proliferation, impedance (xCELLigence), 80 h. In outline: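 Cell-growth kinetics were measured by impedance in T47D cells treated continuously with compound (top 100 uM final, 1:4 steps, 8 points). Activity at 80 h was scored as signal gain over the DMSO baseline.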

Assay [2] is described as follows: APR_HepG2_CellCycleArrest_24hr: Apredica 24-hour HepG2 Assay for Cell Cycle Arrest (AID 2282905).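 Further: cell cycle arrest scored as ratio of 2N to 4N nuclear DNA content.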 Particulars: imaging, actives raise or lower the signal. In outline: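 HepG2 cells were exposed to compounds at 0.39–200 uM (ten concentrations, duplicate) in 0.5% v/v DMSO for 24 hr. After formaldehyde fixation and Triton permeabilization, Hoechst 33342-stained nuclei were imaged at 20x; DNA content was quantified, with bidirectional fitting against DMSO.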

Assay [3] can be described thus: APR_HepG2_NuclearSize_24hr: Apredica 24-hour HepG2 Assay for Nuclear Size (AID 2282907). Conditions: high-content imaging, actives raise or lower the signal. In outline: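 HepG2 human liver cells were exposed for 24 hr to compounds at 0.39–200 uM (ten concentrations, duplicate) in 0.5% v/v DMSO. They were then formaldehyde-fixed, Triton-permeabilized and Hoechst 33342-stained, and nuclear diameter was imaged at 20x. Bidirectional fits were made against DMSO.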

Assay [4] can be described thus: APR_HepG2_CellLoss_24hr: Apredica 24-hour HepG2 Assay for Cell Loss (AID 2282908).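 On AC50: fit in both directions so a hit may be cell loss or gain.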 Conditions: high-content imaging. In outline:
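Compounds were tested at 0.39–200 uM in duplicate with 0.5% v/v DMSO final. Cells were then fixed in 3.7% formaldehyde, Hoechst 33342 nuclei were imaged at 20x by HCS, and cell number was fitted bidirectionally against DMSO.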

Assay [5] is described as follows: APR_HepG2_MitoticArrest_24hr: Apredica 24-hour HepG2 Assay for Mitotic Arrest (AID 2282910). Particulars: high-content imaging, actives raise or lower the signal. In outline:
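Compounds are dosed onto HepG2 cells across ten concentrations up to 200 uM for 24 hr. Cells are then fixed in 3.7% formaldehyde, permeabilised, and labelled for phospho-histone H3 and nuclei; images are scored by cell cycle analysis and fitted bidirectionally relative to DMSO.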

The nature of assay [6]: APR_HepG2_MitoMembPot_24hr: Apredica 24-hour HepG2 Assay for Mitochondrial Membrane Potential (AID 2282911). Conditions: imaging, actives raise or lower the signal. In outline:
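Human hepatoma HepG2 cultures received ten compound concentrations up to 200 uM for 24 hr. Membrane-potential dye signal, captured by automated fluorescence microscopy, was scored for gain or loss against DMSO controls.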

The nature of assay [7]: APR_HepG2_MitoMass_24hr: Apredica 24-hour HepG2 Assay for Mitochondrial Mass (AID 2282912). Particulars: high-content imaging, actives raise or lower the signal. In outline: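 Human HepG2 liver cells were exposed for 24 hr to compounds at 0.39–200 uM (duplicates, 0.5% v/v DMSO final). They were stained live with 250 nM MitoTracker Red CMXRos for 30 min, fixed in 3.7% formaldehyde, and imaged by HCS fluorescence; signals were fitted bidirectionally against DMSO.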

Assay [8] in a line: APR_HepG2_p53Act_24hr: Apredica 24-hour HepG2 Assay for p53 Activation (AID 2282913).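 Further: p53 protein immunofluorescence averaged per cell in HepG2 with Hoechst nuclei.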 Conditions: high-content imaging, actives raise or lower the signal. In outline:
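Automated fluorescence imaging quantifies p53 immunostaining in HepG2 cells after a 24 hr exposure (0.39–200 uM, duplicate, 0.5% DMSO). Nuclei are located by Hoechst 33342 staining.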

Assay [9] is described as follows: APR_HepG2_CellCycleArrest_72hr: Apredica 72-hour HepG2 Assay for Cell Cycle Arrest (AID 2282914). Particulars: high-content imaging, actives raise or lower the signal. In outline:
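Cell cycle arrest in HepG2 was scored from nuclear DNA content after 72 hr compound treatment (0.39–200 uM). Activity, either gain or loss, was fitted against the DMSO baseline.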

Assay [10] in a line: APR_HepG2_CellLoss_72hr: Apredica 72-hour HepG2 Assay for Cell Loss (AID 2282915). Particulars: high-content imaging. In outline: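 Cell number comes from Hoechst 33342-labelled nuclei, imaged at 20x after 3.7% formaldehyde fixation. Dosing was 0.39–200 uM, ten concentrations in duplicate, 0.5% DMSO final, for 72 h. Bidirectional fit relative to DMSO baseline.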
Assay [11] in a line: APR_HepG2_MicrotubuleCSK_24hr: Apredica 24-hour HepG2 Assay for Microtubule CSK Stabilty (AID 2282909). Conditions: HepG2 microtubule cytoskeleton imaging, actives raise or lower the signal. In outline:
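HepG2 cells exposed 24 h to compounds at 0.39–200 uM (duplicate, 0.5% v/v DMSO final), then fixed, permeabilized and immunostained for alpha-tubulin with Hoechst 33342. Cytoskeleton imaged at 20x; bidirectional fit versus DMSO baseline.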

Assay [12] can be described thus: APR_HepG2_CellCycleArrest_1hr: Apredica 1-hour HepG2 Assay for Cell Cycle Arrest (AID 2282666). Conditions: high-content imaging, actives raise or lower the signal. In outline: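 HepG2 cells exposed for 1 h to 0.39–200 uM compound (0.5% DMSO). Fixed, Hoechst-stained nuclei imaged by ArrayScan; DNA content quantified by Cell Cycle analysis; bidirectional fit against DMSO.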

Assay [13] in a line: APR_HepG2_CellLoss_1hr: Apredica 1-hour HepG2 Assay for Cell Loss (AID 2282668).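 Further: curves fitted both ways against DMSO so gain or loss of cells counts.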 Conditions: high-content imaging. In outline:
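HepG2 cells were treated for 1 h with compound at 0.39–200 uM, in duplicate, in 0.5% DMSO. After formaldehyde fixation, Hoechst 33342-stained nuclei were imaged on an ArrayScan to count cells. Data were fitted bidirectionally versus DMSO.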

The nature of assay [14]: APR_HepG2_MicrotubuleCSK_1hr: Apredica 1-hour HepG2 Assay for Microtubule CSK Stabilty (AID 2282669). Conditions: HepG2 microtubule cytoskeleton imaging, actives raise or lower the signal. In outline: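 HepG2 cells exposed 1 h to 0.39–200 uM compound (0.5% DMSO, duplicates), then formaldehyde-fixed, permeabilized and immunostained for alpha-tubulin with Hoechst nuclei. Imaged by ArrayScan high-content analysis; bidirectional fit versus DMSO.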

A short description of assay [15]: APR_HepG2_NuclearSize_1hr: Apredica 1-hour HepG2 Assay for Nuclear Size (AID 2282670). Particulars: high-content imaging, actives raise or lower the signal. In outline: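 HepG2 cells dosed 1 hr with 0.39–200 uM compound (0.5% DMSO), formaldehyde-fixed, Hoechst 33342-stained and imaged at 20x; nuclear diameter from nuclear stain, fitted bidirectionally against DMSO.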

A short description of assay [16]: APR_HepG2_MitoticArrest_1hr: Apredica 1-hour HepG2 Assay for Mitotic Arrest (AID 2282672). Conditions: high-content imaging, actives raise or lower the signal. In outline: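 HepG2 cells exposed 1 hr to compounds at 0.39–200 uM (0.5% v/v DMSO final), then fixed in 3.7% formaldehyde and immunostained for phospho-histone H3 with Hoechst 33342. Mitotic arrest scored by automated fluorescence imaging, fitted bidirectionally versus DMSO.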

A short description of assay [17]: APR_HepG2_P-H2AX_1hr: Apredica 1-hour HepG2 Assay for H2AX Phosphorylation (AID 2282673). Particulars: high-content imaging, actives raise or lower the signal. In outline:
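HepG2 dosed 1 hr at 0.39-200 uM (0.5% DMSO final), duplicate. Fixed in 3.7% formaldehyde, Triton permeabilized, immunostained for phospho-histone H2A.x (1:200) with Hoechst 33342; ArrayScan 20x imaging, bidirectional fit vs DMSO.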

Assay [18] is described as follows: APR_HepG2_MitoMass_1hr: Apredica 1-hour HepG2 Assay for Mitochondrial Mass (AID 2282674). Conditions: high-content imaging, actives raise or lower the signal. In outline:
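HepG2 cells dosed 1 hr with 0.39-200 uM compound (0.5% DMSO), duplicate wells. Mitochondria stained with 250 nM MitoTracker Red CMXRos for 30 min before formaldehyde fixation, imaged at 20x by ArrayScan; bidirectional fit versus DMSO.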

The nature of assay [19]: APR_HepG2_MitoMembPot_1hr: Apredica 1-hour HepG2 Assay for Mitochondrial Membrane Potential (AID 2282675). Particulars: imaging, actives raise or lower the signal. In outline:
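HepG2 cells dosed 1 hour with 0.39–200 uM compound in duplicate, 0.5% DMSO final. MitoTracker Red CMXRos (250 nM, 30 min) loaded before formaldehyde fixation; fluorescence quantified by high-content imaging, bidirectional fitting versus DMSO.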

Assay [20] can be described thus: APR_HepG2_StressKinase_1hr: Apredica 1-hour HepG2 Assay for Stress Kinase (AID 2282906). Particulars: HepG2 stress kinase (phospho-c-Jun) imaging, actives raise or lower the signal. In outline:
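HepG2 cells dosed 0.39-200 uM (0.5% DMSO) for 1 h, then formaldehyde-fixed. Stress kinase read by phospho-c-Jun immunofluorescence using high-content imaging; bidirectional fit vs DMSO.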

SMILES strings stand for the structures. Records with an inconclusive call do not appear. Activity calls are given as the source filed them. How the source made its calls, unless noted: active means hit-call score of the fitted dose curve at least 0.9, where 1 is the maximum; inactive means score below 0.9.

Consider `O=C(O)C(F)(F)C(F)(F)C(F)(F)C(F)(F)C(F)(F)C(F)(F)C(F)(F)C(F)(F)C(F)(F)F`, for which the outcome in assay [1], in assay [2] and in [6] was inactive. The AC50 (commonly the concentration at which the activity in the assay is half-maximal) in [3] is 130 µM (active); in [4], 108 µM (active); in assay [5], 106 µM (active); in assay [7] it was 109 µM (active); in assay [8], 97.4 µM (active); in [9], 66.8 µM (active). Further, the AC50 in [10] was 96 µM (active).

For the molecule `CCCCCCCCCC[N+](C)(C)CCCCCCCCCC`, the call in [1], in assay [7] and in assay [8] was inactive. Besides, the AC50 was 43 µM (active) in assay [2]; 4.36 µM (active) in [4]; 10.9 µM (active) in assay [11]; 4.34 µM (active) in [5]; 26 µM (active) in assay [6]; 48.2 µM (active) in assay [9]. Also, the AC50 in assay [10] was 3.25 µM (active).

With `CCOCCOC(C)=O`, the molecule was classed as inactive in assay [2], in assay [3], in assay [4], in [11], in [6] and in assay [7]. Besides, the molecule was classed as inactive in assay [8], in [9] and in assay [10].

For the molecule `ClC(Cl)=C(c1ccc(Cl)cc1)c1ccc(Cl)cc1`, the result in assay [1] and in [2] was inactive. Also, the concentration at half-maximal activity (AC50) in assay [4] is 55.3 µM (active); in assay [5] it was 60.7 µM (active); in assay [6], 23.2 µM (active); in [7], 50.4 µM (active); in [8], 57.2 µM (active); in [9], 17 µM (active). Moreover, in assay [10], the half-maximal activity concentration (AC50) is 50 µM (active).

As for `Clc1ccc(C(Cl)(Cl)Cl)cc1`, the molecule was classed as inactive in [1], in assay [2], in assay [3], in assay [4], in assay [6] and in [7]. Further, the molecule was classed as inactive in assay [8], in [9] and in assay [10].

Turning to `CCSC(=O)N(CC)C1CCCCC1`, the molecule was classed as inactive in [12], in assay [13], in [14], in [15], in assay [16] and in [17]. Besides, the result in [18], in assay [19], in assay [2], in assay [20], in [3] and in assay [4] was inactive. Further, the call in assay [11], in assay [6], in [7], in [9] and in assay [10] was inactive.

Regarding `CC(C)(c1ccccc1)c1ccc(O)cc1`, the AC50 was 483 nM (active) [middle of 4 runs] in assay [1], 84.6 µM (active) in assay [4] and 63.3 µM (active) in assay [10]. In addition, the outcome in assay [2], in assay [6], in assay [7], in assay [8] and in assay [9] was inactive.
